Reference: PubChem BioAssay (NCI)
About 83,000 compounds went through this panel and 20% of them were active in at least one assay; those are over-represented in the sample as a whole.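 Treatment: one concentration, 48 hours, 96-well format. Scoring: percent growth, with anything below 10 considered active.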 Unmarked numbers belong to inactive results. Activity calls are given as the source filed them.

What was measured:
Assay in all cases: NCI-60 one-dose screen, 48 h (100 = growth as untreated, 0 = no growth, -100 = all killed)
[1] = tested on: RPMI-8226 leukemia; conditions: 10 µM unless noted
[2] = tested on: OVCAR-8 ovarian; conditions: 10 µM unless noted
[3] = tested on: OVCAR-5 ovarian; conditions: 10 µM unless noted
[4] = tested on: OVCAR-4 ovarian; conditions: 10 µM unless noted
[5] = tested on: SK-OV-3 ovarian; conditions: 10 µM unless noted
[6] = tested on: IGROV1 ovarian; conditions: 10 µM unless noted
[7] = tested on: OVCAR-3 ovarian; conditions: 10 µM unless noted
[8] = tested on: HS 578T breast; conditions: 10 µM unless noted
[9] = tested on: NCI/ADR-RES ovarian; conditions: 10 µM unless noted
[10] = tested on: T-47D breast; conditions: 10 µM unless noted
[11] = tested on: BT-549 breast; conditions: 10 µM unless noted
[12] = tested on: MDA-MB-435 melanoma; conditions: 10 µM unless noted
[13] = tested on: SW-620 colon; conditions: 10 µM unless noted
[14] = tested on: MCF7 breast; conditions: 10 µM
[15] = tested on: HCT-116 colon; conditions: 10 µM unless noted
[16] = tested on: HCC-2998 colon; conditions: 10 µM unless noted
[17] = tested on: KM12 colon; conditions: 10 µM unless noted

| Structure (SMILES) | growth [1] | growth [2] | growth [3] | growth [4] | growth [5] | growth [6] | growth [7] | growth [8] | growth [9] | growth [10] | growth [11] | growth [12] | growth [13] | growth [14] | growth [15] | growth [16] | growth [17] |
| --- | --- | --- | --- | --- | --- | --- | --- | --- | --- | --- | --- | --- | --- | --- | --- | --- | --- |
| COc1ccc(CCN2C(=O)CCSC2=S)cc1 | 8.09% (active) | 63.7% | 98.1% | 74.8% | 102% | 41.7% | 9.45% (active) | 87.7% | 71.7% | 62% | 96.3% | 4.04% (active) | 21.9% | 16.2% | 17.1% | 106% | 0.314% (active) |
| CCOc1cc2c(cc1OCC)C(c1cc(C)c(O)c(C)c1)NCC2 (stereo unspecified) | 77.5% | 92.2% | 97.6% | 95.9% | 101% | 101% | 101% | 107% | 84.4% | 91.6% | 107% | 97.5% | 100% | 89.1% | 94.2% | 103% | 103% |
| COc1cc(CNC(=O)c2ccsc2Nc2ccnc(C(F)(F)F)c2)ccc1O | 91% | 102% | 107% | 105% | 97.3% | 105% | 105% | 104% | 95.4% | 98.7% | 103% | 101% | 100% | 113% | 101% | 109% | 104% |
| CCc1ccc(CNCC(O)c2ccccc2)cc1 (stereo unspecified) | 34.3% | 72.2% | 76.1% | 55.3% | 90.6% | 41.1% | 71.4% | 93.3% | 65.7% | 72% | 90.1% | 69.9% | 89.6% | 29.8% | 47.8% | 38.5% | 72.5% |
| Nc1ncnc(N)c1NC(=O)c1ccc(OCc2ccccc2)cc1 | 105% | 102% | 106% | 107% | 102% | 106% | 110% | 103% | 113% | 96% | 107% | 109% | 98.1% | 103% | 111% | 115% | 104% |
| COc1ccc(Nc2nc(N/N=C/c3ccc(O)cc3)nc(Nc3ccc([N+](=O)[O-])cc3)n2)cc1 | 99.7% | 100% | 109% | 111% | 112% | 121% | 124% | 110% | 109% | 109% | 114% | 116% | 112% | 97.4% | 105% | 102% | 121% |
| CCOC(=O)c1cc2c(n1Cc1ccccc1)-c1oncc1CCC2 | 64.4% | 80.9% | 101% | 72.9% | 87.1% | 58% | 76.6% | 76.5% | 52.3% | 80.7% | 101% | -7.87% (active) | 43% | 45.8% | 64.7% | 87.5% | 56.1% |
| Nc1nc(Nc2cccc(F)c2)nc2ccccc12 | 0.232% (active) | 55.9% | 54.1% | 40.4% | 72.7% | 28% | 50.6% | 63.9% | 38.1% | 41.5% | 75.7% | 18.6% | 35.1% | 41.5% | 23.1% | -59.9% (active) | 59.2% |
| O=C(Nc1ccc(N2CCNCC2)cc1)c1[nH]ncc1Nc1cc(C2CC2)ncn1 | 55.4% | 81.2% | 99% | 62.3% | 10.3% | 33.4% | 43.7% | 41.1% | 102% | 57.1% | 42.9% | 50.6% | 33.1% | 37% | 14.6% | 46.3% | 21.1% |
| CC(C)(C)c1ccc(C2CC(=O)C3=C(C2)Nc2ccccc2N(C(=O)c2ccccc2Cl)C3c2ccc(F)cc2)cc1 (stereo unspecified) | 14.1% | -12% (active) | 38.9% | -68.3% (active) | 62.5% | -26.7% (active) | -28.5% (active) | 81.5% | 24.3% | 9.46% (active) | 44.4% | -80.1% (active) | 2.52% (active) | -33.3% (active) | 7.97% (active) | -21.2% (active) | 9.1% (active) |
| CCOC(=O)C1=C(C)N=c2s/c(=C\c3cc(Cl)ccc3O)c(=O)n2C1c1ccc(OC)cc1 (stereo unspecified) | 78.6% | 90.4% | 93.1% | 94.7% | 104% | 87.6% | 95.5% | 117% | 85.6% | 82% | 102% | 107% | 103% | 93.2% | 72.2% | 98.6% | 94.2% |
| CCN1C(=O)N(CC)C2Nn3c(s/c(=C\c4ccccc4F)c3=O)=NC21 (stereo unspecified) | 54.1% | 44% | 76.5% | 84.9% | 44.8% | 61.1% | 28.5% | 56.9% | 7.68% (active) | 72.8% | 44.3% | -19.9% (active) | 38.4% | 33.1% | 17.5% | 36.1% | 28.5% |
| COc1ccc(OC)c(/C=C/C(=O)c2c(C)nc3ccccc3c2/C=C/c2ccccc2)c1 | 19.5% | 40.5% | 80% | 59.3% | 91% | 52.6% | 37.4% | 68% | 58.9% | 30.6% | 59% | 46.4% | 36.5% | 19.8% | 34.1% | 93.6% | 69.4% |
| FC(F)(F)c1cccc(Nc2nc3ccccc3nc2Nc2cccc(C(F)(F)F)c2)c1 | -30.9% (active) | -24.3% (active) | 4.13% (active) | 11.7% | 32% | -58.2% (active) | -29.7% (active) | -4.37% (active) | 77.9% | -61.7% (active) | 7.74% (active) | -71.8% (active) | -26.9% (active) | -57% (active) | -41.7% (active) | -55.1% (active) | -37.2% (active) |
| Oc1c(CN2CCN(c3ccccc3F)CC2)cc(Br)c2cccnc12 | -0.421% (active) | -49% (active) | -19.3% (active) | -81% (active) | -8.19% (active) | -34.1% (active) | -86% (active) | -10.3% (active) | 23.8% | 14.3% | -53.8% (active) | -48.3% (active) | -13.5% (active) | 9.33% (active) | -36.4% (active) | 30.7% | 0.135% (active) |
| Oc1ccc(-c2nc(-c3ccc4oc5ccc(-c6[nH]c(-c7ccc(O)cc7)nc6-c6ccccc6)cc5c4c3)c(-c3ccccc3)[nH]2)cc1 | 19.8% | 72.8% | 74.3% | 52.9% | 87% | 34.1% | 43.6% | 66.8% | 72.3% | 46.8% | 57.2% | 43.5% | 54.7% | 50.7% | 31.3% | 62.3% | 50.8% |
| Cc1cc(OC(=O)c2ccc([N+](=O)[O-])cc2)nc2[nH]c(=O)sc12 | 99.8% | 102% | 105% | 98.7% | 115% | 96.9% | 108% | 95.7% | 104% | 99.7% | 111% | 108% | 104% | 90.2% | 105% | 104% | 102% |
| Nc1ccc(-c2nc3cc(Oc4ccc(Oc5ccc6[nH]c(-c7ccc(N)cc7)nc6c5)cc4)ccc3[nH]2)cc1 | 101% | 91.3% | 113% | 114% | 98.7% | 120% | 122% | 108% | 103% | 77.3% | 105% | 109% | 98.4% | 85.1% | 97% | 106% | 104% |
